Laboratory results published in PubChem BioAssay AID2132 (NMMLSC, 2009).
Active and inactive are the calls of the source.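 The calls were made as follows: active = inhibition above 20%; inactive = the rest.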 Peptide text beside a SMILES is read from it. * marks the point of attachment. Cbz = O=C(OCc1ccccc1)*

Assay: inhibition of 26S proteasome fluorogenic peptide cleavage, counter-screen for 26S proteasome disassembly project, biochemical, fluorogenic peptides, secondary (AID 2132)
Details: yeast 26S proteasome, fluorogenic peptide cleavage rate; with Suc-LLVY-amc; at 100 µM; active compounds read high

| Compound | inhibition |
| --- | --- |
| CC(=O)N1C(=O)C(=C2C=C(C)OC(C)=C2)c2ccccc21 | 45% (active) |
| CC(C)C[C@@H](C=O)NC(=O)[C@H](CC(C)C)NC(=O)[C@H](CC(C)C)NC(=O)OCc1ccccc1 (Cbz-Leu-Leu-Leu-aldehyde) | 97% (active) |
